Source: PubChem BioAssay (ICCB-Longwood Screening Facility, Harvard Medical School)
MgrA-DNA mod: S. aureus MgrA activity modulators, primary screen, biochemical, S. aureus Newman, fluorescence polarization | inhibition, % (test concentration not listed) | MgrA-DNA binding | AID 602314, 2012 | hit rate 0.13% among 84,000; in the data active means inhibition above about 30%, passing the limit was not always enough;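 further: 0% = protein plus DNA without compound and 100% = DNA alone without protein; higher means less MgrA bound to DNA so lower polarization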
Numbers without * were called inactive. Many of the other results were omitted from the sample, so hits are more common in it than they were.

SMILES | MgrA-DNA mod
CC(C)(CO)C(O)C(=O)NC1CCCCC1 (centres undefined) | 3
OCc1cn(Cn2cc(CO)c(-c3ccccc3)n2)nc1-c1ccccc1 | 0
CCc1ccc(N2C(=O)/C(=C/c3ccc(OCC(=O)O)c(OC)c3)C(=O)NC2=S)cc1 | 18
Cc1ccc(N2C(=O)NC(=O)/C(=C\c3ccc(-c4ccccc4C(=O)O)o3)C2=O)cc1 | 5
CN(C)Cc1ccccc1C(O)c1ccccc1 (centres undefined) | 0
O=C1c2ccc(S(=O)(=O)O)cc2-c2nc(-c3ccccc3)nc3ccc(Cl)c1c23 | 81*
O=C(CSc1nnc(-c2ccco2)c(-c2ccco2)n1)N1c2ccccc2Sc2ccc(Cl)cc21 | 22
O=C1c2ccccc2CC1Sc1nnc(-c2ccco2)c(-c2ccco2)n1 (centres undefined) | 96*
Cc1cccc(NC(=S)NCc2cccnc2)c1 | -2
O=C(N/N=C/c1cc(Br)ccc1O)N/N=C/c1cc(Br)ccc1O | 0
Cc1cc(N)cc2[nH]c(-c3ccc(N)cc3)nc12 | 1
COc1cc(/C=C2\C(=O)NC(=O)N(C(C)(C)C)C2=O)cc(OC)c1O | 5
C=CCN1C(=O)/C(=C/c2c(NCC)nc3ccccn3c2=O)SC1=S | 4
COc1cccc(/C=C2/SC(=S)N(C(C)C(=O)O)C2=O)c1 (centres undefined) | 0
Cc1ccc(S(=O)(=O)Nc2ccc(Br)cc2C(NCC(=O)O)c2ccccc2)cc1 (centres undefined) | 2
O=C(c1cccc2c1NC(c1ccc(Br)cc1)C1CC=CC21)N1CCOCC1 (centres undefined) | 1
O=c1cc(O)c2sc3nc(-c4ccco4)cc(C(F)(F)F)c3c2[nH]1 | 88*
CCCC(=O)N1CCN(c2ccc(NC(=O)c3cc(OC)c(OC)c(OC)c3)cc2Cl)CC1 | 3
COc1cccc(=O)c2c(C)oc(C)c12 | 43*
COC(=O)c1sc2ccccc2c1OS(=O)(=O)c1ccc(OC)c(OC)c1 | -4
O=C(Nc1ccc(N2CCN(Cc3ccccc3)CC2)cc1)Nc1ccc(C(F)(F)F)cc1 | 1
CCOc1ccc(NC2=CC(=O)C=CC2=O)cc1 | 56*
CCOc1ccc(CCNC(=O)c2cc3c(C)nc4ccccc4c3o2)cc1OCC | -3
O=S(=O)(c1ccccc1)N1CCN(c2nc3ccc(Cl)cc3s2)CC1 | 0
CN1C(=O)/C(=C/c2ccc(-c3ccc(C(=O)O)cc3)o2)c2ccccc21 | 6
SMILES | MgrA-DNA mod
O=C1C=CC(=O)C(c2ccc(C(=O)O)cc2)=C1 | 83*
CCCc1c(C)[nH]c2ccc(C(=O)O)cc2c1=S | 54*
CSc1sc(C(N)=S)c2c1C(=O)CCC2 | -1
O=C(O)c1cccc(-n2cccc2)c1 | 35
O=C1/C(=C/c2ccco2)SC(=S)N1CCc1ccccc1 | 5
CCOc1cc(/C=C2/C(=O)ON=C2C)cc(Cl)c1OCc1ccc(F)cc1 | 54*
O=C(CSc1ncnc2sc3c(c12)CCCC3)OC1CCCCC1 | -3
CCCNC(=O)c1ccc(S(=O)(=O)N(C)c2ccccc2)cc1 | -1
CCOC(=O)N(c1ccccc1)S(=O)(=O)c1ccc(Cl)cc1 | -3
CC(=O)N1c2ncnn2C(c2ccc(Cl)cc2)CC1c1ccccc1 (centres undefined) | 2
Nc1ccc(N2CCCCC2)cc1 | -1
CCOc1c(Br)cc(Br)cc1/C=C1/SC(=S)NC1=O | 0
O=C1c2cccc3c(N4CCNCC4)ccc(c23)C(=O)N1c1ccc(Cl)cc1 | 60*
COC(=O)c1ccsc1N | 71*
Cc1ccc(C)n1C(Cc1c[nH]c2ccccc12)C(=O)O (centres undefined) | 66*
CC1=NN(c2cccc(C(=O)O)c2)C(=O)/C1=C\c1ccc(-c2cc([N+](=O)[O-])ccc2C)o1 | 2
CCOc1cc(/C=C/c2ccccc2OC)cc(=O)c2c(C)oc(C)c12 | 0
CC(=O)Nc1ccc(Br)c(C)c1 | 0
O=C(/C=C/Nc1cccc(C(F)(F)F)c1)c1ccco1 | 0
O=C1c2c(O)ccc(O)c2C(=O)c2c(NCCNCCO)ccc(NCCNCCO)c21 | 47*
FC(F)(F)c1cc(-c2cc(C(F)(F)F)cc(C(F)(F)F)c2)cc(C(F)(F)F)c1 | -2
CN(C)CCNC(=O)c1cc(N2CCc3ccccc3C2)nc2ccccc12 | -1
CC[n+]1ccc(C)c2ccccc21 | 0
Cc1ccc(Nc2ncc(C(=O)N3CCCCCC3)c3ccccc23)cc1Cl | 2
CCN(CC)Cc1cc(O)c(CN(CC)CC)cc1O | 60*
SMILES | MgrA-DNA mod
Cc1ccc(N(C(=O)c2ccccc2)C2CS(=O)(=O)CC2OC(=O)c2ccccc2)cc1 (centres undefined) | 2
O=C1C=C2N(c3ccccc3)CCOC2(O)c2ccccc21 (centres undefined) | 35
Cc1cc(-c2ccccc2N)nc2ccccc12 | -4
Cc1onc(-c2c(F)cccc2Cl)c1NC(=O)Oc1ccc(CC#N)cc1 | 0
O=C(c1ccco1)N1CCCN(C(=O)c2ccco2)CC1 | 1
CC1=C/C(=N\S(=O)(=O)c2ccccc2)C=CC1=O | 38
O=C(O)c1ccc(N2CCCC2)cc1 | -6
Cc1ccccc1OCCSc1nc(C(C)C)cc(=O)[nH]1 | 0
CC(=O)N1C(Nc2ccc(C)cc2)CCN1c1ccccc1 (centres undefined) | -1
S=C(NCCCN1CCOCC1)Nc1ccccc1 | 1
FC(F)(F)c1cc(-c2ccco2)nc(-n2cccn2)n1 | 4
CCOC(=O)n1c(=S)[nH]c2ccc(C)cc2c1=O | 1
CCc1cc2cc(C)cc(C)c2nc1SCC(=O)N1CCN(C(=O)c2ccco2)CC1 | 2
O=S(=O)(c1ccccc1)N1CCC(c2nc(-c3ccccc3)no2)CC1 | 1
CC1=NN(c2cccc(C(=O)O)c2)C(=O)/C1=C\c1ccc(-c2ccc(Cl)c(C(=O)O)c2)o1 | 8
O=C(O)CCN1C(=O)/C(=C/c2ccco2)SC1=S | 51*
CCOc1ccc(NC2=CC(=O)CCC2)cc1 | -1
CCOc1ccc(N/C=C/C(=O)c2ccco2)cc1 | 2
S=c1[nH]nc(-c2ccc(Cl)cc2)n1C1CCCCC1 | 1
Cc1ccc(C(=O)Nc2nc3ccccc3n2CCN2CCOCC2)cc1 | 0
Cc1cc(C(=O)O)c(C)n1C | 4
COC(=O)C(Cc1c[nH]c2ccccc12)NC(=O)c1c(Cl)cccc1Cl (centres undefined) | -1
O=c1cc(O)c2sc3nc(-c4ccccc4)ccc3c2[nH]1 | 3
CC(C)c1ccc(S(=O)(=O)Nc2cc(SCC(=O)O)c(O)c3ccccc23)cc1 | 90*
O=S1(=O)C=CC(Nc2ccccc2Cl)C1 (centres undefined) | 0
SMILES | MgrA-DNA mod
O=C(Nc1ccc(N2CCOCC2)cc1)Nc1ccc2nc(-c3ccco3)c(-c3ccco3)nc2c1 | 2
COc1cccc(-c2ccc(-c3noc(-c4cccnc4)n3)c(OC)n2)c1 | 2
CN1C(=O)C[n+]2ccccc2C1C(=O)Nc1ccccc1 (centres undefined) | -4
O=C(Nc1nc2c(s1)CCCC2)c1ccncc1 | 42*
COC(=O)c1sccc1O | 0
Cc1cc(C)n(-c2ccc(C(=O)O)cc2)n1 | -1
O=C(NCCCO)Nc1ccc2nc(-c3ccco3)c(-c3ccco3)nc2c1 | 77*
COc1cccc(N=Cc2c[nH]c3ccccc23)c1 | 13
O=C1c2cccc3c(N4CCCC4)ccc(c23)C(=O)N1c1ccccc1 | 2
Cc1nn(-c2ccccc2)nc1CNC(=O)C1=Cc2ccccc2OC1 | -2
COc1cccc(NC(=O)c2ccnc(C(C)(C)C)c2)c1 | 0
O=C(NC1CCOC1=O)c1ccc(COc2ccc(Cl)cc2Cl)o1 (centres undefined) | -4
CCc1cc(CN)on1 | -3
